The list is not random: actives were taken first. Their share in the collection is about 19%.
TDP1 cell noCPT: qHTS for Inhibitors of human tyrosyl-DNA phosphodiesterase 1 (TDP1): qHTS in cells in absence of CPT; AID 686978, 2013; Potency, µM (highest dose often 46.2 µM), inactives show at the top dose activity change, negative = growth inhibition, hits mostly inhibitors; actives 15% (n = 420,000); DT40 Tdp1-/- hTDP1 cells, no CPT, ATP luminescence, 48 h; also: potency is read from the fitted curve at half-maximal effect; % is scaled to controls: 0 for no effect and ±100 for the full control effect; nearly all actives have a fitted effect of over 55% in size
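No-CPT arm: Tdp1-/-;hTDP1 DT40 cells (400/well) plus compounds, incubated ≥48 hr at 37 °C. Readout CellTiter-Glo luminescence.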
TDP1 inh: blocks human tyrosyl-DNA phosphodiesterase 1; Q9NUW8; recombinant TDP1, AlphaScreen DNA substrate cleavage; Potency, µM (highest dose often 130 µM), for inactives: at the highest dose activity change, negative = inhibition, usual class: inhibitors; actives 0.28% (n = 350,000); also: potency is read from the fitted curve at half-maximal effect; % is scaled to controls: 0 for no effect and ±100 for the full control effect; nearly all actives have a fitted effect of over 40% in size
Target sequence (Q9NUW8 whole entry, looked up): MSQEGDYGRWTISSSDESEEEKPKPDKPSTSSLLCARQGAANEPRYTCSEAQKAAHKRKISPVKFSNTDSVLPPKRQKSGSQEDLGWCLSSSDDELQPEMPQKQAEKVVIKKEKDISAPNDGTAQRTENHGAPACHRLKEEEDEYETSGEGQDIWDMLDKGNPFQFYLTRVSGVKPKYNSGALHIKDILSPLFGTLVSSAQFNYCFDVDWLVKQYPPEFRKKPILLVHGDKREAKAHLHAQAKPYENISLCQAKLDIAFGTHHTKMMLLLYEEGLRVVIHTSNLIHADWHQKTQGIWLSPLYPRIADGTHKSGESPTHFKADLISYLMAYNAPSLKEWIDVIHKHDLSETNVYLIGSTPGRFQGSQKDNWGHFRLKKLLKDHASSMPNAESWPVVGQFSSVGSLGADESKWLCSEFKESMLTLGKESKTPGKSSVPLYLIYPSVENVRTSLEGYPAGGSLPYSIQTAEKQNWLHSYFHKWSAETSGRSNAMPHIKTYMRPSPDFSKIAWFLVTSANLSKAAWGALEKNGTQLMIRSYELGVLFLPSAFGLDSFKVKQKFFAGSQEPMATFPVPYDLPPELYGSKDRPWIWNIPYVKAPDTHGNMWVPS
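Steps: enzyme plus compound, 15 min RT; add biotin/phosphotyrosine-FITC oligonucleotide (15 nM final), react 5 min; add donor/acceptor beads (10 ug/ml final), 10 min; read AlphaScreen. Tdp1 at 1 nM final.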
TGFb inhibitor: blocks TGF-b signaling; HepG2 CAGA-GFP TGF-b/SMAD3 reporter, GFP fluorescence, 18 h; TGF-beta stimulated, 500 pg/mL final; AID 588855; actives 1.2% (n = 410,000); Potency, µM (doses to about 46.1 µM), for inactives: top-dose activity, negative = inhibition, usual class: inhibitors; also: potency is read from the fitted curve at half-maximal effect; % is scaled to controls: 0 for no effect and ±100 for the full control effect; nearly all actives have a fitted effect of over 65% in size
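Inhibition of TGF-beta-driven CAGA-GFP reporter expression in HEPG2 cells is measured by cellular GFP fluorescence after 18 h stimulation with 500 pg/mL recombinant TGF-beta in 1% FBS medium at 37 degrees C.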
DT40 TDP1 CPT: DT40-hTDP1 cell growth loss with CPT | chicken DT40 Tdp1-/-;hTDP1 cells + 20 nM CPT, ATP luminescence, 48 h | actives 12% (n = 420,000) | Potency, µM (top dose mostly 46.2 µM), for inactives: at the top dose activity change, negative = growth inhibition, hits mostly inhibitors; also: potency is read from the fitted curve at half-maximal effect; % is scaled to controls: 0 for no effect and ±100 for the full control effect; nearly all actives have a fitted effect of over 55% in size
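Chicken DT40 Tdp1-/- cells stably complemented with human TDP1 were seeded at 400 cells/well in medium containing 20 nM camptothecin, exposed to pin-transferred compounds, and grown at 37 °C for at least 48 hr. Viability was read as ATP luminescence.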
IL1B secr inh: blocks inflammasome-driven IL-1 beta release. THP-1 LPS/ATP IL-1B secretion, AlphaLISA, 16 h; hits give low values. activity change, % at 57.5 µM. actives 4.7% (n = 360,000); in the data active = activity change below about -50%; inconclusive = mostly about -30% to -49%; also: % is scaled to controls: 0 for no effect and ±100 for the full control effect
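Secreted IL-1B measured by AlphaLISA bead assay after 16 h compound exposure of THP-1 cells; compounds (final up to 57.5 uM) added 1 h before LPS (250 ng/mL) and ATP (1.25 mM) stimulation; lower signal means less secretion.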
HepG2 tox: counter-screen for TGF-b inhibitors: cytotoxicity in HepG2 cells; actives 0.76% (n = 410,000); AID 588856; HepG2 CAGA-GFP viability, ATP luminescence, 18 h; Potency, µM (doses to about 46.1 µM), without a hit: at the top dose activity change, negative = cytotoxicity, most hits filed as cytotoxic; also: potency is read from the fitted curve at half-maximal effect
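CellTiter-Glo luminescence gave cytotoxicity after 18 hours at 37 degrees C. The cells were HepG2 CAGA-GFP in 1% FBS DMEM, stimulated with 500 pg/mL TGF-beta after compound addition. %Activity was normalised to no-cell wells (complete cell-killing) and DMSO (no toxicity), and curves were fitted and classified.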
* marks the source's active call; other numbers are inactive results. Unless noted, calls follow the shape of the dose curve; as a rule, active = well fitted curve in the direction sought with a large enough effect; inconclusive = small, poorly fitted or top-dose-only effect, or another doubt; inactive = no such curve, though single readings can be large; an effect the other way counts as inactive or inconclusive.

Screening CC(NC(=O)/C=C/c1ccc(Br)cc1)c1ccccc1 (centres undefined) returned TDP1 cell noCPT inconclusive, TDP1 inh -1%, TGFb inhibitor -10%, DT40 TDP1 CPT 16µM*, IL1B secr inh -4 and HepG2 tox -18%.
Screening Cc1ccc(S(=O)(=O)CCc2nnc(NC(=O)c3cnccn3)s2)cc1 returned TDP1 cell noCPT -18%, TDP1 inh 9%, TGFb inhibitor -5%, DT40 TDP1 CPT -18%, IL1B secr inh 6 and HepG2 tox 4%.
`O=C(Cn1cc(CN(Cc2ccccc2)Cc2ccccc2)nn1)Nc1cc(C(F)(F)F)ccc1Cl` gave TDP1 inh 1%.
Screening O=C(C(Sc1ccccc1)c1ccccc1)N1CCOCC1 (centres undefined) returned TDP1 cell noCPT 9%, TDP1 inh -2%, TGFb inhibitor -1%, DT40 TDP1 CPT 7%, IL1B secr inh 3 and HepG2 tox 1%.
`CCCn1c(N)c(C(=O)CSc2nnc(Cc3ccccc3)o2)c(=O)n(C)c1=O` gave TDP1 cell noCPT 23µM*, TDP1 inh 2%, TGFb inhibitor -12%, DT40 TDP1 CPT inconclusive, IL1B secr inh 79 and HepG2 tox -37%.
For COc1cc(/C=N/NC(N)=S)cc(Br)c1OCc1ccccc1F the results were TDP1 cell noCPT 6.5µM*, TDP1 inh 3%, TGFb inhibitor inconclusive, DT40 TDP1 CPT 6.5µM*, IL1B secr inh 32 and HepG2 tox -51%.
`Nc1ccc2nc(-c3ccc(N)c(Cl)c3)[nH]c2c1` gave TDP1 cell noCPT 8.2µM*, TGFb inhibitor inconclusive, DT40 TDP1 CPT 6.5µM*, IL1B secr inh inconclusive and HepG2 tox -42%.
For COc1ccc(OCCn2cc(C=O)c3ccccc32)cc1 the results were TDP1 cell noCPT inconclusive, TGFb inhibitor 7.9µM*, DT40 TDP1 CPT inconclusive, IL1B secr inh -10 and HepG2 tox -50%.
For COc1ccc(C(CC(=O)O)NC(=O)c2cc3ccccc3oc2=O)cc1OC (centres undefined) the results were TDP1 inh 3%, TGFb inhibitor 28% and HepG2 tox 4%.
Screening Cc1nn(Cc2noc(C(=O)NCc3ccc4c(c3)OCO4)n2)c(C)c1Br returned TDP1 cell noCPT -29%, TDP1 inh 7%, TGFb inhibitor 3%, DT40 TDP1 CPT 11%, IL1B secr inh -9 and HepG2 tox 2%.
`Cc1cc(-c2ccc(C)c(S(=O)(=O)NCCCN3CCN(c4ccccc4F)CC3)c2)on1` gave TDP1 cell noCPT inconclusive, TDP1 inh 5%, TGFb inhibitor inconclusive, DT40 TDP1 CPT inconclusive, IL1B secr inh -12 and HepG2 tox -44%.
CCOC(=O)C1=C(C)C(c2cccc(Oc3ccccc3)c2)NC(=S)N1 (centres undefined) was read as TDP1 cell noCPT inconclusive, TDP1 inh 3%, TGFb inhibitor inconclusive, DT40 TDP1 CPT inconclusive, IL1B secr inh -74* and HepG2 tox -4%.
Screening C=CC1=CCN(S(=O)C(C)(C)C)[C@@H]1CCO (some centres undefined) returned TDP1 cell noCPT -14%, TGFb inhibitor -13%, DT40 TDP1 CPT -16%, IL1B secr inh 6 and HepG2 tox -41%.
CC(C)(C)n1nnnc1C(c1ccccc1OC(F)(F)F)N1CCN(C/C=C/c2ccccc2)CC1 (centres undefined) was read as TDP1 cell noCPT 15µM*, TGFb inhibitor inconclusive, DT40 TDP1 CPT 21µM*, IL1B secr inh -3 and HepG2 tox -13%.
For COc1ccc(OC)c(-c2cc(C(=O)N3CCN(c4ncccn4)CC3)c3ccccc3n2)c1 the results were TDP1 cell noCPT 18µM*, TDP1 inh 2%, TGFb inhibitor inconclusive, DT40 TDP1 CPT 16µM*, IL1B secr inh -10 and HepG2 tox 8%.

Screening data from PubChem BioAssay.
